Assay outcomes deposited in PubChem BioAssay by National Center for Advancing Translational Sciences (NCATS).
Tau fluor counter: Counterscreen qHTS for Inhibitors of Tau Fibril Formation, Fluorescence Polarization. tau K18 P301L Alexa594 fluorescence, heparin fibrillization. Potency, µM (series often up to 57.7 µM). actives 0.93% (n = 280,000). AID 1463, 2008; also: nearly all actives have a fitted effect of over 55% in size
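Human tau K18 P301L (15 uM unlabeled, 0.24 uM Alexa 594-labeled) in 100 mM sodium acetate pH 7 with 20 uM heparin, 6 hr at 37 C. ThT 30 uM added, 1 hr ambient; Alexa 594 FP and total fluorescence read at 555/632 nm.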
VP16 counter: VP16 counterscreen qHTS for inhibitors of ROR gamma transcriptional activity; Drosophila S2 Gal4-VP16 UAS-luciferase, luminescence, 20 h; Potency, µM (titrated, usually from 53.6 µM), actives largely listed as inhibitors; actives 3.5% (n = 310,000); AID 2546, 2010;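 also: Gal4-VP16 expression switched on by copper sulfate through the metallothionein promoter; nearly all actives have a fitted effect of over 50% in size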
RORg inh: qHTS for inhibitors of ROR gamma transcriptional activity; AID 2551, 2010; Nuclear receptor ROR-gamma (Mus musculus), P51450; actives 5.4% (n = 310,000); Drosophila S2 Gal4-RORgamma UAS-luciferase reporter, 20 h; Potency, µM (highest dose often 53.6 µM), usual class: inhibitors; also: nearly all actives have a fitted effect of over 60% in size
Target sequence (P51450 whole entry, looked up, the tested form may be a part): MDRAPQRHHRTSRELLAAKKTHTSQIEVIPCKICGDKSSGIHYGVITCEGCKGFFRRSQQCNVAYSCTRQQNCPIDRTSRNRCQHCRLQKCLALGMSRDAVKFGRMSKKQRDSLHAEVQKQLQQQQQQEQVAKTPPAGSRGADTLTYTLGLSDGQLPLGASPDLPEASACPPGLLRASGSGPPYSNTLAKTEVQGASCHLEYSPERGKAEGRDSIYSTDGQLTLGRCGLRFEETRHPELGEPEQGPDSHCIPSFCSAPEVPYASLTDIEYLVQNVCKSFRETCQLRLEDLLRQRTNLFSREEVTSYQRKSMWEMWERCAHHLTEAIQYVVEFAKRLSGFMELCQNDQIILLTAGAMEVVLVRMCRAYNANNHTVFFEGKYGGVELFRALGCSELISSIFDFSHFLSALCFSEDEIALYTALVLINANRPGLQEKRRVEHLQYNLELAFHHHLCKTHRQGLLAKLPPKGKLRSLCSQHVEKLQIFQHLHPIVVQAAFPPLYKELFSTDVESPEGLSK
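In this cell-based reporter format, copper sulfate (700 uM final) drives Gal4–ROR gamma fusion expression from a metallothionein promoter in Drosophila Schneider cells; compounds preincubated 1 hr, reporter read after 20 hr at ambient temperature.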
Tau ThT inhib: qHTS for Inhibitors of Tau Fibril Formation, Thioflavin T Binding; AID 1460, 2008; Microtubule-associated protein tau (Homo sapiens), P10636; actives 2.1% (n = 270,000); recombinant tau K18 P301L, heparin-induced fibrillization, ThT fluorescence; Potency, µM (doses to about 57.4 µM), actives largely listed as inhibitors; also: nearly all actives have a fitted effect of over 55% in size
Target sequence (P10636 561-689 P618L limits assumed): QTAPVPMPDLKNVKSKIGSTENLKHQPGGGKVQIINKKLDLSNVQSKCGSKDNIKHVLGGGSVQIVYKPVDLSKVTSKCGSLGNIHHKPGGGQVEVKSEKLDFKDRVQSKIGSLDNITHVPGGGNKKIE
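ThT emission at 510 nm, taken 1 hr after adding 30 uM dye, quantifies aggregates formed when 20 uM heparin acts on human tau K18 P301L for 6 hr at 37 C.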
Tau fibril FP: qHTS for Inhibitors of Tau Fibril Formation, Fluorescence Polarization; K18 P301L tau heparin fibrillization, Alexa594 FP, 6 h; actives 0.39% (n = 280,000); Potency, µM (highest dose often 57.7 µM), most hits filed as inhibitors; AID 1468, 2008; also: nearly all actives have a fitted effect of over 55% in size
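Steps: dispense K18 P301L tau (15 uM plus 0.24 uM Alexa 594 tracer, final) in pH 7 sodium acetate; add compound; add heparin (20 uM final); incubate 6 hr, 37 C; add ThT (30 uM final); after 1 hr ambient, read FP.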
Large screens that a line does not name were inactive; [ ] = dose if it differs, or a comment. Sampled rows, rich in hits. Any-hit rate of the full collection: about 7.3%. Calls follow the shape of the dose curve; as a rule, active = well fitted curve in the direction sought with a large enough effect; inconclusive = small, poorly fitted or top-dose-only effect, or another doubt; inactive = no such curve, though single readings can be large; an effect the other way counts as inactive or inconclusive.

COc1ccc(-n2nc(C(=O)NCC(=O)NCc3cccc(F)c3)c3ccccc3c2=O)cc1Cl	none (no result: Tau fluor counter, Tau ThT inhib, Tau fibril FP)
CCOC(=O)C1CCCN(Cc2nc(N)nc(Nc3ccc(Cl)cc3)n2)C1 (centres undefined)	VP16 counter inconclusive, RORg inh 13µM
COc1cnc(-c2ccccn2)nc1Sc1ccccc1Cl	VP16 counter 10µM, RORg inh 2.5µM, Tau ThT inhib inconclusive
CC1COC(=O)O1 (centres undefined)	none (no result: Tau fluor counter, Tau ThT inhib, Tau fibril FP)
CN1CCc2c(sc3c2C(=O)NC(c2ccc(-c4ccc(Cl)cc4)o2)N3)C1 (centres undefined)	Tau fluor counter inconclusive, Tau ThT inhib 3.16µM, Tau fibril FP inconclusive
Cc1cc(Nc2cccc(F)c2)nc(-c2ccccc2O)n1	Tau fluor counter inconclusive, RORg inh inconclusive, Tau fibril FP 11.2µM
S=C(NCCSCc1ccc(Cl)cc1Cl)Nc1ccccc1	Tau fluor counter inconclusive, VP16 counter 4µM, RORg inh 3.2µM, Tau fibril FP inconclusive
O=C(Nc1nccs1)c1ccc(Cl)s1	RORg inh 10µM
CCOC(=O)C1=C(C)NC2=C(C(=O)c3ccccc32)C1c1ccc(O)cc1 (centres undefined)	Tau fluor counter inconclusive, Tau ThT inhib 10µM
CCCC1Cc2c(sc(NC(=S)NC(=O)c3ccccc3)c2C#N)CO1 (centres undefined)	VP16 counter inconclusive, RORg inh 4.47µM, Tau ThT inhib inconclusive
CC(C)C(NS(=O)(=O)c1cccc2nsnc12)C(=O)Nc1nc2ccc(Cl)cc2s1 (centres undefined)	VP16 counter inconclusive, RORg inh 22µM
CCC(=O)N1c2ccc(S(=O)(=O)N3CCCCCC3)cc2CC1C (centres undefined)	none (no result: VP16 counter, RORg inh)
COc1ccc(Cc2n[nH]c(=S)o2)cc1	none
COC(=O)CS(=O)(=O)c1nnc([C@H](Cc2ccccc2)NC(=O)OC(C)(C)C)o1	VP16 counter inconclusive, RORg inh inconclusive, Tau ThT inhib inconclusive
COc1cc2ccccc2cc1C(=O)Nc1ccc(Cl)c(-c2nc3ccccc3o2)c1	Tau fibril FP inconclusive (no result: VP16 counter, RORg inh)
CCCC=O	none (no result: Tau fluor counter, Tau ThT inhib, Tau fibril FP)
Cc1cc(N/N=C/c2ccc([N+](=O)[O-])o2)nc2ccccc12	Tau fluor counter inconclusive, VP16 counter inconclusive, RORg inh 11µM, Tau ThT inhib 1.6µM
O=C1NC(c2cc(Cl)cc([N+](=O)[O-])c2O)Nc2ccccc21 (centres undefined)	Tau ThT inhib 7.08µM
CCOC(=O)C1CCN(S(=O)(=O)c2cc(Br)cc3c2N(C(=O)CC)CC3)CC1	none (no result: VP16 counter, RORg inh)
O=C(NCc1cccnc1)/C(=C/c1ccc(-c2ccc(Cl)cc2)o1)S(=O)(=O)c1ccccc1	VP16 counter 20µM, RORg inh inconclusive, Tau ThT inhib inconclusive, Tau fibril FP inconclusive
O=[N+]([O-])c1cnc(Sc2ccncn2)s1	Tau fluor counter inconclusive, VP16 counter 3.16µM, RORg inh 3.16µM, Tau ThT inhib inconclusive, Tau fibril FP inconclusive
COc1cc(NS(=O)(=O)c2ccc(OC)c(C)c2C)c(OC)cc1Cl	VP16 counter 6.31µM, RORg inh inconclusive
CC(=O)c1cccc(OCC(O)CN2CCN(C(=O)c3ccco3)CC2)c1 (centres undefined)	none (no result: Tau fluor counter, Tau ThT inhib, Tau fibril FP)
CCC(=O)c1ccc(Oc2ccc(C(=O)c3ccc(C)cc3)cc2[N+](=O)[O-])cc1	RORg inh inconclusive
Cc1nc(N2CCOCC2)c2nc(-c3ccccc3)n(CCCN3CCCCC3C)c2n1 (centres undefined)	none
c1ccc(Oc2nc(-c3ccccn3)nc3ccccc23)cc1	VP16 counter 3.2µM, RORg inh 0.63µM, Tau ThT inhib inconclusive
CSc1ccccc1C(=O)Nc1ncc(C)s1	none
CC(/C=N/n1c(-c2ccccc2)n[nH]c1=S)=C\c1ccco1	VP16 counter 7.08µM, RORg inh inconclusive, Tau ThT inhib inconclusive
CCNC(=O)C(=O)N/N=C/c1cc([N+](=O)[O-])ccc1O	VP16 counter inconclusive, RORg inh 11µM, Tau ThT inhib inconclusive
Clc1ccc(OCc2nc(-c3ccccn3)no2)c(Br)c1	VP16 counter inconclusive, RORg inh inconclusive, Tau ThT inhib inconclusive
Cc1cn2c(=O)cc(COC(=O)COc3ccc(F)cc3)nc2s1	none (no result: VP16 counter, RORg inh)
COCCCNC(=O)C1CCN(C(=O)c2oc3cc4sc(N(C)C)nc4cc3c2C)CC1	none (no result: Tau fluor counter, Tau ThT inhib, Tau fibril FP)
Cc1ccsc1-c1nc(CN2CCCC2c2ccc(F)cc2)c(C)o1 (centres undefined)	RORg inh 10µM, Tau ThT inhib inconclusive
CCc1ccc(CNC(=O)C2CCCN(S(=O)(=O)c3ccc4c(ccn4C)c3)C2)cc1 (centres undefined)	none (no result: VP16 counter, RORg inh)
c1ccc(CCCCNCC2COc3ccccc3O2)cc1 (centres undefined)	none
CCCC(=O)Nc1nc2ccc(C(=O)OCC)cc2s1	none
COc1ccc(C2CC(C(F)(F)F)n3nc(C(=O)NCc4c(C)nn(C)c4C)c(Cl)c3N2)cc1 (centres undefined)	VP16 counter 22.4µM
